Assay results published in PubChem BioAssay (NCI).
About 83,000 compounds went through this panel and 20% of them were active in at least one assay; those are over-represented in the sample as a whole.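 Interpretation: 100, growth as untreated; towards 0, rising growth inhibition; 0, no net growth; 0 to -100, cell death. Compounds scoring below 10 were considered active.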 Calls of active or inactive are those of the source.

Experiments:
Assay in all cases: NCI-60 one-dose screen, 48 h (100 = growth as untreated, 0 = no growth, -100 = all killed)
Settings in all cases: 10 µM unless noted
SK-MEL-2 melanoma = tested on: SK-MEL-2 melanoma
EKVX NSCLC = tested on: EKVX NSCLC
SN12C renal = tested on: SN12C renal
UO-31 renal = tested on: UO-31 renal
TK-10 renal = tested on: TK-10 renal
ACHN renal = tested on: ACHN renal
CAKI-1 renal = tested on: CAKI-1 renal
A498 renal = tested on: A498 renal
CCRF-CEM leukemia = tested on: CCRF-CEM leukemia
MOLT-4 leukemia = tested on: MOLT-4 leukemia
SR leukemia = tested on: SR leukemia
RPMI-8226 leukemia = tested on: RPMI-8226 leukemia
OVCAR-8 ovarian = tested on: OVCAR-8 ovarian
OVCAR-5 ovarian = tested on: OVCAR-5 ovarian
OVCAR-4 ovarian = tested on: OVCAR-4 ovarian
SK-OV-3 ovarian = tested on: SK-OV-3 ovarian
IGROV1 ovarian = tested on: IGROV1 ovarian
OVCAR-3 ovarian = tested on: OVCAR-3 ovarian
HS 578T breast = tested on: HS 578T breast
NCI/ADR-RES ovarian = tested on: NCI/ADR-RES ovarian

Measured: growth

N#Cc1cccc(C2C3=C(COC3=O)N(CCO)c3cc4c(cc32)OCO4)c1 (stereo not given)
inactive: SK-MEL-2 melanoma 26.8% | EKVX NSCLC 51.8% | SN12C renal 44.2% | UO-31 renal 43.4% | TK-10 renal 50% | ACHN renal 39.2% | CAKI-1 renal 29.7% | A498 renal 11.9% | MOLT-4 leukemia 24.8% | SR leukemia 15.3% | RPMI-8226 leukemia 19.2% | OVCAR-8 ovarian 35.6% | OVCAR-5 ovarian 69.5% | OVCAR-4 ovarian 70.9% | SK-OV-3 ovarian 23% | IGROV1 ovarian 42.1% | HS 578T breast 20.2% | NCI/ADR-RES ovarian 57.3%
active: CCRF-CEM leukemia 7.91% | OVCAR-3 ovarian 3.12%

Clc1ccccc1-c1cnn2cc(-c3ccccc3)cnc12
inactive: SK-MEL-2 melanoma 101% | EKVX NSCLC 83.3% | SN12C renal 79.5% | UO-31 renal 84.6% | TK-10 renal 89.1% | ACHN renal 74.1% | CAKI-1 renal 81.4% | A498 renal 72% | CCRF-CEM leukemia 89.2% | MOLT-4 leukemia 83.7% | SR leukemia 59.9% | RPMI-8226 leukemia 87.1% | OVCAR-8 ovarian 78.9% | OVCAR-5 ovarian 79.6% | OVCAR-4 ovarian 76.1% | SK-OV-3 ovarian 83.9% | IGROV1 ovarian 78.6% | OVCAR-3 ovarian 90% | HS 578T breast 74.4% | NCI/ADR-RES ovarian 83.7%

CCN1C(=O)N(CC)C2C1NC(=S)N2/N=C/c1ccc(OC)cc1 (stereo not given)
inactive: SK-MEL-2 melanoma 65% | EKVX NSCLC 79.6% | SN12C renal 62.6% | UO-31 renal 51.8% | TK-10 renal 79.8% | ACHN renal 64% | CAKI-1 renal 32.9% | A498 renal 29.9% | CCRF-CEM leukemia 52.8% | MOLT-4 leukemia 47.7% | SR leukemia 24.1% | RPMI-8226 leukemia 85.4% | OVCAR-8 ovarian 70.4% | OVCAR-5 ovarian 82.7% | OVCAR-4 ovarian 81% | SK-OV-3 ovarian 57% | IGROV1 ovarian 44.9% | OVCAR-3 ovarian 17.1% | HS 578T breast 47.5% | NCI/ADR-RES ovarian 57.4%

NC(=O)c1c(NC(=O)c2cccc(C(F)(F)F)c2)sc2c1CCC(=O)C2
active: SK-MEL-2 melanoma -18.5% | EKVX NSCLC 9.15% | SN12C renal 3.64% | UO-31 renal -95.9% | TK-10 renal 5.23% | ACHN renal -93.4% | CAKI-1 renal -55% | CCRF-CEM leukemia 0.959% | MOLT-4 leukemia -18.1% | SR leukemia -13.2% | RPMI-8226 leukemia -22.5% | OVCAR-4 ovarian -92.2% | SK-OV-3 ovarian 1.42% | IGROV1 ovarian -6.14% | OVCAR-3 ovarian -37.6% | HS 578T breast 9.53% | NCI/ADR-RES ovarian -2.23%
inactive: A498 renal 53.2% | OVCAR-8 ovarian 13.6% | OVCAR-5 ovarian 12.8%

CCN1CCN(c2cc(C)nc(N(CCNc3ccnc4cc(Cl)ccc34)Cc3ccc4c(c3)OCO4)n2)CC1
inactive: EKVX NSCLC 22.2% | SN12C renal 74.4% | CAKI-1 renal 53.6% | OVCAR-5 ovarian 40.5% | OVCAR-4 ovarian 19.8% | IGROV1 ovarian 10.2% | HS 578T breast 30%
active: SK-MEL-2 melanoma -82.8% | UO-31 renal -30.6% | TK-10 renal -48% | ACHN renal 0.724% | A498 renal -1.76% | CCRF-CEM leukemia -18.5% | MOLT-4 leukemia -34.1% | SR leukemia -44.9% | RPMI-8226 leukemia -19.3% | OVCAR-8 ovarian 3.09% | SK-OV-3 ovarian -16.2% | OVCAR-3 ovarian -55.8% | NCI/ADR-RES ovarian -13.9%

O=C1/C(=C/c2ccccc2F)CN(C(=O)C(Cl)Cl)C/C1=C\c1ccccc1F
inactive: OVCAR-4 ovarian 14.9% | SK-OV-3 ovarian 32.4%
active: SK-MEL-2 melanoma -2.69% | EKVX NSCLC -8.07% | SN12C renal -79.9% | UO-31 renal -92% | TK-10 renal -39.7% | ACHN renal -100% | CAKI-1 renal -43.2% | A498 renal -62.5% | CCRF-CEM leukemia 1.7% | MOLT-4 leukemia -10.7% | SR leukemia -11.4% | RPMI-8226 leukemia -27.7% | OVCAR-8 ovarian 2.66% | OVCAR-5 ovarian -41.6% | IGROV1 ovarian -36.9% | OVCAR-3 ovarian -94% | HS 578T breast 4.55% | NCI/ADR-RES ovarian 5.18%

COc1ccc(C[n+]2c3ccccc3n3c4ccc(N)cc4ccc32)c(OC)c1OC
inactive: SK-MEL-2 melanoma 44% | EKVX NSCLC 49.3% | UO-31 renal 88.7% | TK-10 renal 78.2% | ACHN renal 101% | CAKI-1 renal 96.6% | A498 renal 81.3% | CCRF-CEM leukemia 40.4% | MOLT-4 leukemia 67.9% | SR leukemia 41.2% | RPMI-8226 leukemia 15.1% | OVCAR-8 ovarian 46.8% | OVCAR-5 ovarian 99.6% | OVCAR-4 ovarian 55.5% | SK-OV-3 ovarian 70% | IGROV1 ovarian 73.9% | OVCAR-3 ovarian 50.9% | HS 578T breast 43.5% | NCI/ADR-RES ovarian 103%
active: SN12C renal 6.42%

Oc1c(CN2CCCC2)cc(CSCc2ccccc2)c2cccnc12
active: UO-31 renal -18% | ACHN renal 5.28% | CAKI-1 renal 7.37% | A498 renal 9.44% | CCRF-CEM leukemia -14.9% | MOLT-4 leukemia -14.4% | SR leukemia -7.76% | RPMI-8226 leukemia 7.56% | OVCAR-8 ovarian 7.91% | OVCAR-4 ovarian -2.42% | SK-OV-3 ovarian -15.6% | IGROV1 ovarian -3.98% | OVCAR-3 ovarian 5.77% | NCI/ADR-RES ovarian -46.4%
inactive: SK-MEL-2 melanoma 11.3% | EKVX NSCLC 37% | SN12C renal 17.6% | TK-10 renal 22.4% | OVCAR-5 ovarian 41.8% | HS 578T breast 64.5%
